Screens: PubChem BioAssay, Buhrlage Lab, Dana-Farber Cancer Institute and Novartis Institutes for BioMedical Research (Cambridge, Mass)
Hits are enriched below; roughly 14% of the tested compounds scored in any of these assays.
USP30 block = blocks human USP30 ubiquitin-rhodamine cleavage | purified USP30, Ub-rhodamine cleavage fluorescence | inhibition, % at 25 µM | actives 5.3% (n = 47,000)
USP28 block = blocks human USP28 ubiquitin-rhodamine cleavage; actives 3% (n = 47,000); AID 1645857; Q96RU2; purified USP28, Ub-rhodamine cleavage fluorescence, 30 min; inhibition, % at 25 µM
USP17 inh = blocks human USP17 ubiquitin-rhodamine cleavage; A8MUK1; purified USP17, Ub-rhodamine cleavage fluorescence, 3 h; inhibition, % at 50 µM; actives 6.5% (n = 47,000); AID 1645855
USP10 block = human USP10 deubiquitinase inhibition; purified USP10, Ub-rhodamine fluorescence, 60 min; inhibition, % at 20 µM; actives 1.1% (n = 47,000); Q14694; AID 1645856
Target sequence (Q14694 whole entry, looked up): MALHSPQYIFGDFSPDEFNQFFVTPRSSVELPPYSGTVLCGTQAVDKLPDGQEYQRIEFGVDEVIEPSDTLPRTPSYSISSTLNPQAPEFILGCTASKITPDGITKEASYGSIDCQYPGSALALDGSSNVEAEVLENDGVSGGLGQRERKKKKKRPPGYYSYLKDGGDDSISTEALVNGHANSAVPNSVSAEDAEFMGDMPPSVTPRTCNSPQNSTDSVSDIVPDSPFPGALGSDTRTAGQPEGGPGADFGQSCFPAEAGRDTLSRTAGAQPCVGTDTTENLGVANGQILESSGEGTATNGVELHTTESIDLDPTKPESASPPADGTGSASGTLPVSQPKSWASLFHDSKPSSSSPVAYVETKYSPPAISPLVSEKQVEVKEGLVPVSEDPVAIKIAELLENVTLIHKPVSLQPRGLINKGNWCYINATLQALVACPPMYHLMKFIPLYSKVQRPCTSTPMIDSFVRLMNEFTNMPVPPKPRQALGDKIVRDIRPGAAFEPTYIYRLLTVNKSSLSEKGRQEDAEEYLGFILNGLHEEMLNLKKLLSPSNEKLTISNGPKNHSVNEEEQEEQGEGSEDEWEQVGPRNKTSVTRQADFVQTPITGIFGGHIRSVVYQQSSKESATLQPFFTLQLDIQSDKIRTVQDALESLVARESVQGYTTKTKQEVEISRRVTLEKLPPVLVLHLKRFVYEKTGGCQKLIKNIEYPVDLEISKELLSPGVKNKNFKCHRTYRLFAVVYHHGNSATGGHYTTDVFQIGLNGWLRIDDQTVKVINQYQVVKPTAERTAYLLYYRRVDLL
USP8 block = inhibitors of human USP8 deubiquitinase; purified USP8, Ub-rhodamine cleavage fluorescence, 30 min; inhibition, % at 20 µM; actives 4.2% (n = 47,000)
A number is an active result; 0 = inactive; - = not tested or not shown. No stated cut-off is given here; in the data, active means inhibition above about 30%; inactive means the rest.

SMILES	USP30 block	USP28 block	USP17 inh	USP10 block	USP8 block
CC1(c2cccc(Br)c2)NC(=O)N(Cc2ncc(-c3ccc(Cl)cc3)o2)C1=O (configuration not stated)	0	0	0	0	0
CCc1ccc(S(=O)(=O)Nc2ccc3c(c2)CC(=O)N3CC)cc1	0	0	0	0	0
COc1ccc(NC(=O)CS(=O)(=O)c2[nH]c(-c3ccc(C)cc3)nc2-c2ccccc2)cc1Cl	59.8	0	0	0	0
Cn1c(C(=O)NCCc2c[nH]c3ccccc23)cc2sccc21	0	39	0	0	0
O=C(Nc1ccncc1)c1cn(Cc2ccccc2)cc2c(=O)n(-c3ccccc3)nc1-2	49.9	0	0	0	0
Fc1ccc(-c2nc(C3CC3)ncc2-c2nnnn2-c2ccccc2)c(F)c1	0	0	0	0	0
CC(=O)Nc1nc2n(n1)C(c1ccccc1)CC(=O)N2 (configuration not stated)	0	0	0	0	0
CC1=C(C(=O)c2ccc(Cl)cc2)C(c2ccc(C(C)C)cc2)NC(=O)N1 (configuration not stated)	0	0	32	0	73
Cc1nc2ccc(NC(=O)Nc3ccccc3F)cc2s1	0	40.4	0	0	0
CC(=O)N1c2ccccc2NC2=C(C(=O)CC(c3ccco3)C2)C1c1ccc(Cl)cc1 (configuration not stated)	0	0	0	0	43
CCn1c2ccccc2c2cc(NC(=O)C3=COCCO3)ccc21	0	0	0	0	0
Clc1ccccc1-c1cnc2sc(NCCc3ccccn3)nn12	33.2	0	0	0	0
CCCCCCCC/C=C\CCCCCCCC(=O)O	0	0	0	0	0
O=C(C1CCN(c2nc3cccnc3s2)CC1)N1CCC(N2CCCCC2)CC1	0	0	0	0	0
Cc1c(-c2cccc(Cl)c2)nc2ccccc2c1C(=O)N1CCCc2ccccc21	0	0	0	0	0
Cc1ccc(NC(=O)c2cc(=O)n(C)c3c2c(=O)n(C)c(=O)n3C)cc1C	0	0	43.6	0	0
O=C(NCc1ccco1)C1CCN(S(=O)(=O)c2cccc3cnccc23)CC1	0	0	34	0	0
COc1cccc(NS(=O)(=O)c2cc(C(=O)N3CCCCC3)ccc2NCc2ccccc2OC)c1	0	0	0	0	0
Cc1ccccc1CNC(=O)C1CCN(c2ccncc2)CC1	0	0	0	0	0
O=S(=O)(c1ccccc1)N1CCCCCC1C1CCN(Cc2nnc(C3CC3)o2)CC1 (configuration not stated)	0	0	0	0	0
COc1ccc(C)cc1NC(=O)C(Sc1nnc(C2CC2)n1Cc1ccccc1)c1ccccc1 (configuration not stated)	37	30	0	0	0
Cc1cc(NCC(=O)Nc2ccccc2C)n2nc(-c3cccnc3)nc2n1	0	0	0	0	0
O=C1CC(C(=O)Nc2ccccc2Cl)n2nc(-c3ccccc3)cc2N1 (configuration not stated)	0	0	72	0	31
O=C(c1c2c(NCC3CC3)ncnc2n2ccccc12)N1CCOCC1	0	0	0	0	0
CCOc1ccc(NC(=O)C2CCN(S(=O)(=O)c3cccnc3)CC2)cc1	0	0	0	0	0
SMILES	USP30 block	USP28 block	USP17 inh	USP10 block	USP8 block
CCOc1ccccc1NC(=O)c1cnc(N2CCOCC2)nc1	0	0	0	0	0
O=C(COC(=O)CCc1ccc(S(=O)(=O)N2CCOCC2)cc1)Nc1ccc2c(c1)OCCO2	0	65	-	0	0
CC(=O)Nc1ccc(S(=O)(=O)N2CCCC2c2cc(C(C)C)no2)cc1 (configuration not stated)	0	0	0	0	0
C=C1CCC[C@]2(C)C[C@H]3OC(=O)C(CN4CCCCC4CC)[C@H]3CC12 (some centres not stated)	40	0	0	0	0
O=C(NCc1ccc2c(c1)OCO2)c1nc(-n2cnnc2)ccc1Br	39	0	35	0	0
Cc1c(C(=O)N2CCC(Cc3ccccc3)CC2)oc2c1C(=O)CCC2	33	0	0	0	0
COc1ccc(CCN2CC(C(=O)Nc3ccc4c(c3)OCO4)CC2=O)cc1OC (configuration not stated)	0	0	0	0	0
Cc1c(C(=O)N2CCN(C)CC2)oc2c1C(=O)CCC2	0	0	0	0	0
Cc1ccc(NC(=O)CC2C(=O)N(Cc3ccccc3)c3nc4ccccc4n32)cc1 (configuration not stated)	0	0	32	0	0
Cc1cc2cc(CNC(=O)c3ccccc3[N+](=O)[O-])ccc2[nH]1	0	0	39	0	0
NC(=O)c1nc(C2CCCCC2)nc2c1[nH]c(=O)n2-c1ccc2c(c1)OCO2	0	0	0	0	0
O=C(CSc1nnc(-c2ccccc2)n1-c1ccc(F)cc1)NCc1ccc(F)cc1	0	0	0	0	0
CC(=O)O[C@@H](C/C=C(\C)C(=O)O)[C@@H](C)[C@H]1C[C@H](OC(C)=O)[C@@]2(C)C3=CC[C@H]4C(C)(C)[C@H](OC(C)=O)CC[C@]4(C)C3=CC[C@]12C	101.1	99.9	100.2	95.2	92.2
CN1C(=O)CO[C@H](c2ccc(NC(=O)c3cc(F)cc(F)c3)cc2)[C@H]1CO	0	0	0	0	0
O=c1c2cc(F)ccc2ncn1C1CCN(S(=O)(=O)c2ccccc2)CC1	0	0	0	0	0
O=C(Cn1cnc(S(=O)(=O)N2CCCCC2)c1)N1CCc2ccccc2C1	0	0	0	0	0
O=C(Cn1cc(S(=O)(=O)N2CCOCC2)ccc1=O)Nc1cccc(Cl)c1	0	0	0	0	0
O=C(CCCn1c(=O)[nH]c2ccccc2c1=O)N1CCC(O)(c2ccc(Cl)cc2)CC1	0	0	0	0	0
COCCn1cc(CN2CCC(O)(c3ccccc3F)CC2)c2ccccc21	35	0	0	0	32
Cc1c(C)c2ccc(OCC(=O)NCc3ccncc3)cc2oc1=O	0	0	0	0	0
Cc1cc(NCC(=O)Nc2ccc(Cl)cc2)n2nc(-c3cccnc3)nc2n1	38	0	0	0	0
CS(=O)(=O)c1cccc(N2CCN(CC3CC3)C2=O)c1	0	32.9	0	0	0
COc1ccc(CC(=O)NCc2ccc3[nH]c(C)cc3c2)cc1	0	0	56	0	0
Cc1ccc(C)c(N(C(C)C(=O)NCc2ccncc2)S(C)(=O)=O)c1 (configuration not stated)	35	0	35	0	0
CCCCCCCCCCCC[C@@]1(C(=O)O)OC(=O)[C@@H](O)[C@@]1(O)C(=O)O	41.4	0	0	0	0
CCOC(=O)c1ccc(NC(=O)C2CCCN(c3nc(-c4ccc(OC)cc4)no3)C2)cc1 (configuration not stated)	37	0	0	0	0
O=C(Nc1cccc(C(F)(F)F)c1)c1ccccc1Cc1ccccc1	0	0	35	0	0
COc1ccc(OC)c(NC(=O)c2cc(-c3ccc(C)c(C)c3O)n[nH]2)c1	0	0	0	0	0
O=C(NCc1ccc2c(c1)OCO2)c1cn2cc(Cl)ccc2n1	0	0	47	0	0
O=C(NC1CCC1)[C@H]1C[C@@H]2CN(S(=O)(=O)C3CC3)C[C@H]1O2	0	0	0	0	0
